The list is not random: actives were taken first. Their share in the collection is about 3.1%.
TSG101-PTAP inh – qHTS Assay for Iinhibitors of HIV-1 Budding by Blocking the Interaction of PTAP/TSG101; Tumor susceptibility gene 101 protein (Homo sapiens), Q99816; Fluorescence polarization, FITC-PTAP peptide / Tsg101 binding; Potency, µM (titrated, usually from 115 µM), usual class: inhibitors; 340,000 tested, under 10 active; AID 493005, 2010; active = well fitted inhibition curve with a large enough effect in the main read-out, with a control signal flat, not every such curve was filed as active; inconclusive = small, poorly fitted or top-dose-only effect, or effect the other way, or a change in a side signal; inactive = no such curve, though single readings can be large or run the other way
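Tsg101 binding domain (10 uM final) was mixed with compound and a FITC-labeled PTAP peptide (50 nM final) in HEPES pH 7.5 buffer with NaCl, Tween 20, EDTA and TCEP; fluorescence polarization was read after 20 min at r.t.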
VDR inh – Inhibitors of the vitamin D receptor (VDR): qHTS. VDR-SRC2-3 peptide fluorescence polarization, 2 h. Potency, µM, hits mostly inhibitors. AID 504847, 2011. Vitamin D3 receptor (Homo sapiens), P11473. 400,000 compounds, 0.93% hits
Target sequence (P11473 whole entry, looked up): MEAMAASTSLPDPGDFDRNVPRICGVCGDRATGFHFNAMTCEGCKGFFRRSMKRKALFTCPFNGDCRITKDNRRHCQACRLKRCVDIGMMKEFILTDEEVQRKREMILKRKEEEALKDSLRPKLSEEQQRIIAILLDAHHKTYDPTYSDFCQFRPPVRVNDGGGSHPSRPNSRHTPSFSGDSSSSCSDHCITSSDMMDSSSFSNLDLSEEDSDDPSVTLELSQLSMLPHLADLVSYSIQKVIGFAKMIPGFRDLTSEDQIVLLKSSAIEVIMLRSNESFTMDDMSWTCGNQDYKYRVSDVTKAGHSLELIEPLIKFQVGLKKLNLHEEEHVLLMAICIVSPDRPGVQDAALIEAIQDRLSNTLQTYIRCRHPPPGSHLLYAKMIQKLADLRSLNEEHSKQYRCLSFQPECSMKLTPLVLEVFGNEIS
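Fluorescence polarization assay of small-molecule disruption of VDR binding to coregulator peptide SRC2-3. Compounds and controls pin-transferred, then read after 2 h incubation at ambient room temperature.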
TSHR antag – Antagonists of the Thyroid Stimulating Hormone Receptor: HTS campaign; Thyrotropin receptor (Homo sapiens), P16473; activity change, negative = inhibition, % at 11.5 µM; 330,000 compounds, 0.2% hits; TSHR-expressing cells, TSH-stimulated cAMP HTRF, 2 h; active compounds read low; AID 504810, 2011;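 active = activity change below a set negative limit, meaning inhibition stronger than a set level, cut at about -70% in these data; inconclusive = activity change between two set negative limits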
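Inhibition of cAMP made by TSHR-expressing cells under TSH stimulation (4nM final, EC80; 2 h, 37 deg C) is quantified with a one-step lysis HTRF kit, anti-cAMP cryptate versus cAMP-d2.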
PLK1 PBD inh – qHTS for Inhibitors of PLK1-PDB (polo-like kinase 1 - polo-box domain): Primary Screen | Potency, µM, hits mostly inhibitors | 360,000 compounds, 2.8% hits | AID 720504, 2013 | Plk1 PBD binding of FITC phosphopeptide, fluorescence polarization | Serine/threonine-protein kinase PLK1 (Homo sapiens), P53350; note: series mostly up to about 57 µM; nearly all actives have a fitted effect of over 65% in size
uPA surface inh – qHTS for Inhibitors of Cell Surface uPA Generation | cell surface uPA generation assay, qHTS | Potency, µM (top dose mostly 38.3 µM), most hits filed as inhibitors | 330,000 compounds, 0.31% hits | AID 540303, 2011; active = well fitted inhibition curve with a large enough effect; inconclusive = small, poorly fitted or top-dose-only effect; inactive = no such curve, though single readings can be large or run the other way; tested in mouse RAW 264.7 cells; note: nearly all actives have a fitted effect of over 55% in size
Each line names hits and unclear results; the compound was inactive in the other large screens. Unless noted, calls come from the whole dose curve; as a rule, active = well fitted curve in the direction sought with a large enough effect; inconclusive = small, poorly fitted or top-dose-only effect, or another doubt; inactive = no such curve, though single readings can be large; an effect the other way counts as inactive or inconclusive.

CC(=O)N[C@H](Cc1c[nH]c2ccccc12)C(N)=O	none (no result: TSG101-PTAP inh, TSHR antag, PLK1 PBD inh, uPA surface inh)
CC(OC(=O)c1ccc2c(=O)n3c(nc2c1)CCC3)C(=O)Nc1ccc(C(N)=O)cc1 (stereo not drawn)	none
O=C(CN(CC1CCCO1)C(=O)CCC(=O)Nc1ccccn1)NCC1CCCO1 (stereo not drawn)	none
S=C(NCc1ccccc1)NCc1cccc(CNC(=S)NCc2ccccc2)c1	VDR inh inconclusive, PLK1 PBD inh 26.7µM
NC(=O)C1(N2CCCCC2)CCN(C(=S)Nc2ccccc2)CC1	none
CCc1ccccc1NC(=O)Cn1nnc(C(=O)NCc2ccco2)c1N	none (no result: TSG101-PTAP inh, TSHR antag, PLK1 PBD inh, uPA surface inh)
O=C(CSc1ccccc1)N1CCCC(Nc2ccccc2)C1 (stereo not drawn)	VDR inh 20µM, PLK1 PBD inh 8.4µM
COc1ccccc1-c1c(C)nn2c(N3CCN(c4ccccc4OC)CC3)cc(C)nc12	PLK1 PBD inh 21.2µM
Cc1nnc(SCC(=O)Nc2ccc(C(N)=O)cc2)n1-c1ccccc1	none
C/C(=N\Nc1ccc(C(=O)O)cc1)c1ccc2c(c1)Nc1ccccc1S2	PLK1 PBD inh 30µM
Cc1nc(NC(=O)C2CCCCC2C(=O)O)sc1C (stereo not drawn)	none
CC(=O)Nc1ccc(NC(=O)c2ccccc2-n2cnnn2)cc1	none
O=C1c2c(O)cc(O)cc2O[C@H](c2ccc(O)c(O)c2)C1O (stereo partly drawn)	none (no result: TSG101-PTAP inh, TSHR antag, PLK1 PBD inh, uPA surface inh)
Nc1ccc(CNc2ncn[nH]2)cc1	VDR inh inconclusive, PLK1 PBD inh 24µM
CC(C)(C)NC(=O)C(=O)NNC(=O)c1cccc(Br)c1	TSHR antag -78.7
COCc1nnc(NC(=O)c2ccccc2Oc2ccccc2)s1	none
S=c1nn[nH]c2ccccc12	PLK1 PBD inh 27µM (no result: TSHR antag)
C/C1=C\[C@@H](O)C(C(C)C)C(OC(=O)c2ccc(O)cc2)C/C(C)=C/CC1 (stereo partly drawn)	none (no result: TSG101-PTAP inh, TSHR antag, PLK1 PBD inh, uPA surface inh)
O=[N+]([O-])c1ccc(Nc2ccccn2)c([N+](=O)[O-])c1	none
COc1cc2cc(C(=O)N3CCOCC3)cc(-c3ccc(C)cc3)c2cc1OC	uPA surface inh 4.47µM
COc1ccc(Cc2nn3c(-c4ccccc4Br)nnc3s2)cc1	none
Cc1ccccc1C1CC(=O)Oc2cc(O)ccc21 (stereo not drawn)	TSG101-PTAP inh inconclusive, PLK1 PBD inh 16.8µM
O=[N+]([O-])c1ccc(Oc2ccc(Oc3ccc(C(F)(F)F)cn3)cc2)nc1	none
Cc1sc2nc(SCC(=O)Nc3cccc(S(N)(=O)=O)c3)[nH]c(=O)c2c1C	PLK1 PBD inh 24µM
CC(C)CC(=O)NNC(=S)Nc1ccc(S(N)(=O)=O)cc1	PLK1 PBD inh 24µM
Cn1c(C(=O)N2CCCC(C(=O)NCCc3ccccc3)C2)cc2sccc21 (stereo not drawn)	uPA surface inh inconclusive
Cc1cc(C(=O)COC(=O)c2cc(O)c3ccccc3c2O)c(C)n1CC1CCCO1 (stereo not drawn)	VDR inh 71µM, PLK1 PBD inh 8.4µM
NC(=S)N=Nc1ccc(O)cc1	VDR inh inconclusive, PLK1 PBD inh 26.7µM (no result: TSHR antag)
C/C(C/C(C)=C1/SC(=S)NC1=O)=C1\SC(=S)NC1=O	VDR inh inconclusive, PLK1 PBD inh 19µM
O=C(c1ccccc1)N1CCN(c2ccc([N+](=O)[O-])c(NCc3cccnc3)c2)CC1	none
NSc1nc(N)c2nc(-c3ccccc3)c(-c3ccccc3)nc2n1	VDR inh 8.9µM, PLK1 PBD inh 13µM
Cc1ccnc(NS(=O)(=O)c2ccc(NC(=O)C3COc4ccccc4O3)cc2)n1 (stereo not drawn)	VDR inh inconclusive, PLK1 PBD inh 7.5µM
Oc1ccc(Br)cc1/C=N/n1c(C2CCCCC2)n[nH]c1=S	PLK1 PBD inh 27µM
CCC(O)c1cnc(OCc2ccccc2)nc1OCc1ccccc1 (stereo not drawn)	none (no result: TSG101-PTAP inh, VDR inh, TSHR antag, uPA surface inh)
C[C@@H](CSc1ccc(Br)cc1)CN1CC[C@H](O)CCC1=O	none
CCCCNC(=O)Cn1nc(N2CCN(c3ccccc3OC)CC2)ccc1=O	none (no result: TSG101-PTAP inh, TSHR antag, PLK1 PBD inh, uPA surface inh)

Bioassay records: PubChem BioAssay, National Center for Advancing Translational Sciences (NCATS)
